Mtb BioA inh: blocks M. tuberculosis BioA enzyme activity. purified M. tuberculosis BioA enzyme, plate reader. inhibition, % at 9.99 µM. 360,000 compounds, 0.096% hits; in the data active = inhibition above about 40%; inconclusive = no clear call, values can overlap the other calls
FadD28 FP inh: blocks FadD28 binding to the bisubstrate probe. inhibition, % at 12.5 µM. 360,000 compounds, 0.22% hits. fluorescence polarization. AID 588549; in the data active = inhibition above about 8.5%, passing the limit was not always enough; inconclusive = no clear call, values can overlap the other calls
PfHsp40 yeast: restores yeast growth despite PfHsp40 toxicity | 340,000 compounds, 0.68% hits | S. cerevisiae expressing PfHsp40, growth rescue, ATP luminescence | AID 504582 | growth rescue, % at 12.5 µM; in the data active = growth rescue above about 28%, passing the limit was not always enough; inconclusive = no clear call, values can overlap the other calls;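 also: yeast W303a lacking pdr1 and pdr3 grown in galactose medium; growth measured after three days at 30 °C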
Yp Topo-I inh: inhibitors of Yersinia pestis topoisomerase I; Y. pestis Topo-I cleavage product accumulation, plate reader; activity, % at 10 µM; AID 504884; 360,000 compounds, 0.064% hits; in the data active = activity above about 50%, passing the limit was not always enough; inconclusive = no clear call, values can overlap the other calls
PrP 5UTR inh: inhibition of PrP 5' UTR reporter expression. inhibition, % (concentration not given with the values). 340,000 compounds, 0.35% hits. AID 488862. cell-based PrP 5' UTR mRNA reporter, plate reader; in the data active = inhibition above about 52%; also: 0 = median of the neutral control wells
* = called active by the depositor; ? = inconclusive; nt = not tested or not shown; ! = a repeat was not active. Only some compounds are listed: those with a hit (about 1.1% of all), similar ones and a draw of the others.

SMILES	Mtb BioA inh	FadD28 FP inh	PfHsp40 yeast	Yp Topo-I inh	PrP 5UTR inh
COc1cc(/C=C2\SC(=S)N(NC(=O)c3ccncc3)C2=O)ccc1O	nt	-6	1	-8	-18
Cn1cccc1/C=C1\SC(=S)N(NC(=O)c2ccccc2O)C1=O	nt	2	0	-6	-9
COc1ccc(CC(=O)Nc2nnc(SCc3ccccc3)s2)cc1S(=O)(=O)N1CCOCC1	-2	13*	0	27	-17
Nc1ccc(-c2nc3c(Cl)c(N)ccc3[nH]2)cc1	-7	11*	1	0	-4
Cc1onc(-c2ccccc2)c1C(=O)NNC(=O)c1ccccc1O	-3	0	68*	-3	0
COc1ccccc1CNC(=O)C[C@H]1CC[C@H]2[C@@H](COC[C@H](O)CN2C(=O)Nc2ccccc2)O1	-1	nt	nt	nt	nt
Cc1ccc(O)c(-c2cc(-c3ccccc3[N+](=O)[O-])[nH]n2)c1	nt	-10	12	-7	-40
CN(C)CCCNC(=O)C[C@H]1C=C[C@H](NS(=O)(=O)c2ccccc2)[C@H](CO)O1	5	nt	nt	nt	nt
C=CCCC1(CC)C(=O)NC(=S)NC1=O	nt	-1	0	3	-6
CN1C(=O)c2cc(NC(=O)C3CC3)ccc2OC[C@H]2O[C@H](CC(=O)NCc3ccccc3F)CC[C@H]21	-2	nt	nt	nt	nt
O=C(c1nnsc1S(=O)c1ccc(Cl)cc1)N1CCOCC1 (configuration not stated)	-2	-4	143*	0	2
CCCCCCCCN1[C@@H](CC(=O)OCC)c2cc(C(F)(F)F)ccc2S1(=O)=O	2	-2	24	70*	-6
CCNC(=O)C[C@H]1CC[C@H]2[C@H](COc3ccc(NC(=O)c4ccccc4)cc3C(=O)N2C)O1	5	nt	nt	nt	nt
COC(=O)c1cccc(-n2sc3ccccc3c2=O)c1	-1	-1	119*	-11	-24
C[C@H]1COC(=O)[C@H](Cc2ccc(F)cc2)C/C=C\C[C@@H](CC(=O)N(CCO)Cc2ccccc2)C(=O)N1	0	0	55*	27	-20
COc1cccc(-c2cnc3c(c2)C(=O)N([C@@H](C)CO)C[C@H](C)[C@H](CN(C)Cc2ccc(C(=O)O)cc2)O3)c1	1	nt	nt	nt	nt
COc1cc2c(c3ccccc13)CCCC2=O	-1	0	0	1	-16
COc1ccccc1NC(=O)c1cc2ccc(O)cc2o/c1=N\O	-1	18*	1	-19	-35
CO[C@@H]1CN(C)C(=O)c2cc(NC(=O)C3CC3)ccc2OC[C@@H](C)NC[C@H]1C	1	nt	nt	nt	nt
CCN1CCN(Cc2ccc(NC(=O)c3ccc(C)c(NC(=O)c4ccc5n[nH]nc5c4)c3)cc2C(F)(F)F)CC1	7	-4	0	-5	13
c1cc(SC2CCCCC2)cc(-c2nc3cnccn3c2NC2CCCCC2)c1	-4	-5	0	19	0
CO[C@H]1CN(C)C(=O)c2cc(NC(=O)Cc3ccccc3)ccc2OC[C@@H](C)N(C(C)=O)C[C@@H]1C	-1	nt	nt	nt	nt
COc1cccc(C(=O)OCCN2C(=O)c3ccccc3C2=O)c1OC	0	0	0	4	-17
CCOc1cc(/C=C2\SC(=S)N(NS(=O)(=O)c3ccc(C)cc3)C2=O)ccc1O	3	0	59*	4	-11
C[C@@H]1CN([C@@H](C)CO)S(=O)(=O)c2ccc(Br)cc2O[C@H]1CN(C)C(=O)C1CC1	1	nt	nt	nt	nt
SMILES	Mtb BioA inh	FadD28 FP inh	PfHsp40 yeast	Yp Topo-I inh	PrP 5UTR inh
O=c1cc2c(=O)oc3cc(O)c(O)oc3c2c(O)c1O	1	11*	19	-5	-4
O=C(N/N=C/c1sc2ccccc2c1O)c1cccc2ccccc12	nt	7	32*	4	18
COc1ccccc1-c1ccc2c(c1)O[C@@H](CN(C)C(=O)c1cccnc1)[C@@H](C)CN([C@@H](C)CO)S2(=O)=O	3	nt	nt	nt	nt
O=C1C=C(c2ccccc2)C(=O)N1Nc1ccccc1	nt	0	264*	-2	-1
O=C(COc1c(Cl)cccc1Cl)Nc1ccccc1N1CCCC1	-1	-1	5	54*	-12
O=C(O)CSc1nc(-c2ccc(Cl)cc2)nc2c1oc1ccccc12	8	-24	348*	9	-38
CC(C)S(=O)(=O)c1nsc2nc(=O)c(/C=C3\C=Nc4ccccc43)c(N)n12	1	30*	0	4	-12
O=C(NCC1(c2ccccc2)CCCC1)C(=O)NCC1(c2ccccc2)CCCC1	nt	0	0	4	-4
S=C(NCc1ccco1)Nc1ccc(Oc2ccc(Cl)cc2)cc1	0	-5	194*	-2	-9
N=C(N)c1ccc(Cl)cc1	nt	0	0	9	-20
COc1ccc(C(=O)N/N=C/c2sc3ccccc3c2O)cc1	nt	0	262*	-3	10
COc1ccccc1C#Cc1ccc2c(c1)O[C@@H](CN(C)C(C)=O)[C@@H](C)CN([C@@H](C)CO)S2(=O)=O	0	nt	nt	nt	nt
OC[C@H]1[C@H](c2ccc(-c3cccc(F)c3)cc2)[C@H]2CN(Cc3cncnc3)CCCCN21	5	nt	nt	nt	nt
CCC(ONc1ccccc1C(F)(F)F)(C(=O)NN(C)C)c1ccccc1 (configuration not stated)	-2	-1	54*	-5	2
CCN1CCN(Cc2ccc(NC(=O)c3cc(NC(=O)C(=O)c4c[nH]c5ccccc45)cc(OC)c3)cc2C(F)(F)F)CC1	-1	66*!	-1	-20	26
CCOC(=O)C1CCN(C(=O)c2cc3c(=O)n4cccc(C)c4nc3s2)CC1	0	-3	32*	19	-11
COc1ccc(S(=O)(=O)N(CCc2ccccc2)CC(N)=O)cc1	nt	-2	104*	3	-26
O=C(NCCO)C(=O)c1c(-c2ccc(Cl)cc2)cc2ccccn12	nt	-4	2	-1	-21
CNc1ccc(/C=C(\CCC(=O)O)c2nc3ccccc3s2)cc1[N+](=O)[O-]	nt	1	-2	33	-20
CCOC(=O)c1cc2c(c(-c3cccc(-c4cccc(F)c4)c3)n1)[C@H](CCO)N(S(=O)C(C)(C)C)C2 (some centres not stated)	-1	nt	nt	nt	nt
Cc1ccc(C(=O)CNc2cccc(Cl)c2)cc1	-1	1	-1	65*	-22
COc1cccc(CNC(=O)C[C@H]2CC[C@@H](NC(=O)C3CC3)[C@@H](CO)O2)c1	0	nt	nt	nt	nt
S=C(NCc1ccco1)Nc1ccc(Cl)cc1	-1	-1	0	-4	-17
Cc1ccc(C(=O)N2CCN(c3ccccn3)CC2)cc1[N+](=O)[O-]	nt	-2	6	-2	6
Cc1csc(NC(=O)CSc2nnc(NC(=O)NC(C)(C)C)s2)n1	-1	12*	2	-2	-12
COc1ccc2cc3c(N)nn(C(=O)c4ccc(F)cc4)c3nc2c1	nt	-2	0	-6	15
COC(=O)c1sc(N2C(=O)C(O)=C(C(=O)c3ccc(C)o3)C2c2ccc(OC)c(OC)c2)nc1C (configuration not stated)	10	2	-1	6	-11
CN=c1scc(-c2ccc(F)cc2)n1/N=C/c1ccc(O)c(O)c1	nt	37*	13	-11	56

High-throughput results (PubChem)
